Results published in PubChem BioAssay (EPA / NIEHS).
Active and inactive are the calls of the source. Rule for the calls: active = hit-call score of the fitted dose curve at least 0.9, where 1 is the maximum; inactive = score below 0.9.

Legend:
[1] = read-out: Interleukin-1 alpha (IL1a), IL1A (gene 3552); assay: BSK_KF3CT_IL1a: BioMAP Diversity Plus: KF3CT Assay for Interleukin-1 alpha (IL1a) Biomarker Activity (AID 2283070); conditions: primary human keratinocytes with fibroblasts; actives raise or lower the signal
Summary of the method: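 Human keratinocyte plus foreskin fibroblast primary co-culture, sampled 24 h after chemical dosing. IL-1a measured by ELISA; responses fitted bidirectionally against DMSO baseline (negative control), so gain or loss of signal both count.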

[2] = read-out: TIMP metallopeptidase inhibitor 2 (TIMP2), TIMP2 (gene 7077); assay: BSK_KF3CT_TIMP2: BioMAP Diversity Plus: KF3CT Assay for TIMP metallopeptidase inhibitor 2 (TIMP2) Biomarker Activity (AID 2283071); conditions: primary human keratinocytes with fibroblasts; actives raise or lower the signal
Summary of the method: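 Cells: human keratinocytes co-cultured with foreskin fibroblasts. Treat with chemical, 24 h. Measure TIMP-2 by ELISA; fit curves bidirectionally vs DMSO baseline.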

[3] = read-out: Transforming growth factor beta 1 (TGFb1), TGFB1 (gene 7040); assay: BSK_KF3CT_TGFb1: BioMAP Diversity Plus: KF3CT Assay for Transforming growth factor beta 1 (TGFb1) Biomarker Activity (AID 2283072); conditions: primary human keratinocytes with fibroblasts; actives raise or lower the signal
Summary of the method: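 Primary human skin cells (keratinocytes, foreskin fibroblasts) were co-cultured, exposed to test chemical and sampled at 24 h. TGF-b1 levels were measured by ELISA and fitted bidirectionally relative to DMSO.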

[4] = read-out: Matrix Metallopeptidase 9 (MMP9), MMP9 (gene 4318); assay: BSK_KF3CT_MMP9: BioMAP Diversity Plus: KF3CT Assay for Matrix Metallopeptidase 9 (MMP9) Biomarker Activity (AID 2283074); conditions: primary human keratinocytes with fibroblasts; actives raise or lower the signal;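 for AC50: MMP9 protein level quantified by ELISA in the co-culture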
Summary of the method: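 Keratinocyte plus foreskin fibroblast human primary skin co-culture was dosed with chemical and MMP-9 was quantified by ELISA 24 h later. Bidirectional curve fitting used DMSO as negative control and activity baseline.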

[5] = read-out: urokinase plasminogen activator (uPA), PLAU (gene 5328); assay: BSK_KF3CT_uPA: BioMAP Diversity Plus: KF3CT Assay for urokinase plasminogen activator (uPA) Biomarker Activity (AID 2283075); conditions: primary human keratinocytes with fibroblasts; actives raise or lower the signal
Summary of the method: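 Human keratinocyte plus foreskin fibroblast primary co-culture exposed to chemical for 24 h. uPA levels were quantified by ELISA, and activity was fitted bidirectionally against a DMSO negative-control baseline.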

[6] = read-out: E-selectin (Homo sapiens) (UniProt P16581); assay: BSK_LPS_Eselectin: BioMAP Diversity Plus: LPS Assay for Eselectin Biomarker Activity (AID 2283077); conditions: primary human HUVEC with PBMC; actives raise or lower the signal
Summary of the method: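 Signal of E-selectin, detected by ELISA, served as the endpoint; cells were umbilical vein endothelium with PBMC, read 24 h after treatment. DMSO defined baseline, and both increases and decreases were fitted.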

[7] = read-out: Interleukin-8 (IL8), CXCL8 (gene 3576); assay: BSK_LPS_IL8: BioMAP Diversity Plus: LPS Assay for Interleukin-8 (IL8) Biomarker Activity (AID 2283078); conditions: primary human HUVEC with PBMC; actives raise or lower the signal
Summary of the method: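 Endothelial cells and PBMC from human donors are co-cultured, treated with chemicals and LPS, then assayed for IL-8 by ELISA after 24 h. Parallel SRB staining (0.1% SRB after 10% TCA fixation, 560 nm) flags cytotoxicity.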

[8] = BSK_LPS_SRB: Viability Assessment in the BioMAP Diversity Plus: LPS Assay (AID 2283079); conditions: primary human HUVEC with PBMC;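 note: total protein by sulforhodamine B absorbance as a cytotoxicity measure; measured one day after compound addition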
Summary of the method: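 Overt cytotoxicity was gauged by sulforhodamine B total-protein staining in a primary human vascular endothelial and mononuclear cell co-culture 24 h post-dosing. Activity was fitted in both directions relative to DMSO.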

[9] = read-out: Interleukin-1 alpha (IL1a), IL1A (gene 3552); assay: BSK_LPS_IL1a: BioMAP Diversity Plus: LPS Assay for Interleukin-1 alpha (IL1a) Biomarker Activity (AID 2283080); conditions: primary human HUVEC with PBMC; actives raise or lower the signal
Summary of the method: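 Measured: IL-1 alpha via ELISA at 24 h in LPS-activated human umbilical vein endothelium–PBMC co-culture. Baseline: DMSO, bidirectional fitting.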

[10] = read-out: Monocyte Chemoattractant Protein-1 (MCP1), CCL2 (gene 6347); assay: BSK_LPS_MCP1: BioMAP Diversity Plus: LPS Assay for Monocyte Chemoattractant Protein-1 (MCP1) Biomarker Activity (AID 2283081); conditions: primary human HUVEC with PBMC; actives raise or lower the signal;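 for AC50: secreted MCP-1 protein quantified by ELISA in culture supernatant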
Summary of the method: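 LPS-stimulated HUVEC/PBMC co-culture; chemical, 24 h; MCP-1 by ELISA; bidirectional fit vs DMSO; cytotoxicity via SRB (0.1% stain, 10% TCA fix, 560 nm) in parallel wells.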

[11] = BSK_LPS_PGE2: BioMAP Diversity Plus: LPS Assay for Prostaglandin E2 (PGE2) Biomarker Activity (AID 2283082); conditions: primary human HUVEC with PBMC; actives raise or lower the signal;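 for AC50: secreted prostaglandin E2 measured by ELISA in LPS-stimulated co-culture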
Summary of the method: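 LPS-activated HUVEC/PBMC co-culture; cmpd dosed, 24 h; PGE2 by ELISA; bidirectional fit vs DMSO; SRB (0.1%, TCA-fixed, 560 nm) in parallel plates for overt cytotox.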

[12] = read-out: Macrophage colony-stimulating factor (MCSF), CSF1 (gene 1435); assay: BSK_LPS_MCSF: BioMAP Diversity Plus: LPS Assay for Macrophage colony-stimulating factor (MCSF) Biomarker Activity (AID 2283083); conditions: primary human HUVEC with PBMC; actives raise or lower the signal
Summary of the method: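 Compound is added to a human vascular primary co-culture of umbilical vein endothelium and blood mononuclear cells. After 24 h, M-CSF is quantified by ELISA. Signal changes are fitted in both directions against DMSO.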

[13] = read-out: Tissue Factor, F3 (gene 2152); assay: BSK_LPS_TissueFactor: BioMAP Diversity Plus: LPS Assay for Tissue Factor Biomarker Activity (AID 2283084); conditions: primary human HUVEC with PBMC; actives raise or lower the signal
Summary of the method: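 In this co-culture system of umbilical vein endothelium with PBMC, stimulated with LPS, cell-surface CD142 is detected by ELISA at 24 h. Endpoint values derive from bidirectional fitting, DMSO serving as baseline.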

[14] = read-out: Tumor necrosis factor (Homo sapiens) (UniProt P01375); assay: BSK_LPS_TNFa: BioMAP Diversity Plus: LPS Assay for Tumour Necrosis Factor alpha (TNFa) Biomarker Activity (AID 2283085); conditions: primary human HUVEC with PBMC; actives raise or lower the signal;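 for AC50: TNFa protein level quantified by ELISA in the co-culture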
Summary of the method: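 Read-out is ELISA of TNFa in primary human endothelial cell–PBMC co-cultures at 24 h after compound. Activity in either direction was fitted against DMSO.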

[15] = read-out: Vascular cell adhesion molecule 1 (VCAM1), VCAM1 (gene 7412); assay: BSK_LPS_VCAM1: BioMAP Diversity Plus: LPS Assay for Vascular cell adhesion molecule 1 (VCAM1) Biomarker Activity (AID 2283086); conditions: primary human HUVEC with PBMC; actives raise or lower the signal
Summary of the method: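 HUVEC + PBMC co-culture, LPS system; compound 24 h; VCAM-1 by ELISA; bidirectional fit vs DMSO control; parallel SRB (0.1%, TCA-fixed, 560 nm) for cytotoxicity.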

[16] = read-out: CD38, CD38 (gene 952); assay: BSK_SAg_CD38: BioMAP Diversity Plus: SAg Assay for CD38 Biomarker Activity (AID 2283087); conditions: primary human HUVEC with PBMC; actives raise or lower the signal
Summary of the method: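 Human HUVEC plus PBMC co-culture stimulated with superantigen; CD38 measured by ELISA 24 h after chemical dosing. Fluorescence read-out, bidirectional fit against DMSO; cytotoxicity tracked in parallel by SRB and Alamar Blue.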

[17] = read-out: CD40, CD40 (gene 958); assay: BSK_SAg_CD40: BioMAP Diversity Plus: SAg Assay for CD40 Biomarker Activity (AID 2283088); conditions: primary human HUVEC with PBMC; actives raise or lower the signal
Summary of the method: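 Fluorescence ELISA read-out of CD40 from umbilical vein endothelium plus peripheral blood mononuclear cells, sampled 24 h after dosing. Values come from bidirectional curve fitting with DMSO as baseline.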

[18] = read-out: CD69, CD69 (gene 969); assay: BSK_SAg_CD69: BioMAP Diversity Plus: SAg Assay for CD69 Biomarker Activity (AID 2283089); conditions: primary human HUVEC with PBMC; actives raise or lower the signal;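 for AC50: cell surface CD69 protein quantified by ELISA with fluorescence detection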
Summary of the method: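 HUVEC co-cultured with PBMC were dosed with chemical, and CD69 was measured by ELISA with fluorescence read-out 24 h later. Bidirectional curve fitting used DMSO as negative control and activity baseline.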

[19] = read-out: C-C motif chemokine 2 (Homo sapiens) (UniProt P13500); assay: BSK_KF3CT_MCP1: BioMAP Diversity Plus: KF3CT Assay for Monocyte Chemoattractant Protein 1 (MCP1/CCL2) Biomarker Activity (AID 2283073); conditions: primary human keratinocytes with fibroblasts; actives raise or lower the signal
Summary of the method: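 Keratinocytes and foreskin fibroblasts were co-cultured, dosed with chemical, and sampled 24 h later. MCP-1 was quantified by ELISA, and the endpoint was analyzed with bidirectional fitting using DMSO as negative control.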

[20] = read-out: CD40, CD40 (gene 958); assay: BSK_LPS_CD40: BioMAP Diversity Plus: LPS Assay for CD40 Biomarker Activity (AID 2283076); conditions: primary human HUVEC with PBMC; actives raise or lower the signal
Summary of the method: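 CD40 signal, measured by ELISA, is fitted in both directions relative to DMSO vehicle. The system is an LPS-driven human vascular primary co-culture of endothelial cells and PBMC, sampled 24 h after compound addition.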

Measured: AC50

Sequence of Tumor necrosis factor (Homo sapiens) (P01375 whole entry, looked up): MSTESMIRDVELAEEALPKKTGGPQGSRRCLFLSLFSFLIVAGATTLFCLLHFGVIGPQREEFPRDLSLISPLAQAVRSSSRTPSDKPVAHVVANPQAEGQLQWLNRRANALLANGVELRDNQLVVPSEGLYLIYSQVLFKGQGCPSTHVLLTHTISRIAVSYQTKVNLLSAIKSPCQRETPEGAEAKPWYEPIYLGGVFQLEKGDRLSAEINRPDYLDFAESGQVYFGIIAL
Sequence of E-selectin (Homo sapiens) (P16581 whole entry, looked up): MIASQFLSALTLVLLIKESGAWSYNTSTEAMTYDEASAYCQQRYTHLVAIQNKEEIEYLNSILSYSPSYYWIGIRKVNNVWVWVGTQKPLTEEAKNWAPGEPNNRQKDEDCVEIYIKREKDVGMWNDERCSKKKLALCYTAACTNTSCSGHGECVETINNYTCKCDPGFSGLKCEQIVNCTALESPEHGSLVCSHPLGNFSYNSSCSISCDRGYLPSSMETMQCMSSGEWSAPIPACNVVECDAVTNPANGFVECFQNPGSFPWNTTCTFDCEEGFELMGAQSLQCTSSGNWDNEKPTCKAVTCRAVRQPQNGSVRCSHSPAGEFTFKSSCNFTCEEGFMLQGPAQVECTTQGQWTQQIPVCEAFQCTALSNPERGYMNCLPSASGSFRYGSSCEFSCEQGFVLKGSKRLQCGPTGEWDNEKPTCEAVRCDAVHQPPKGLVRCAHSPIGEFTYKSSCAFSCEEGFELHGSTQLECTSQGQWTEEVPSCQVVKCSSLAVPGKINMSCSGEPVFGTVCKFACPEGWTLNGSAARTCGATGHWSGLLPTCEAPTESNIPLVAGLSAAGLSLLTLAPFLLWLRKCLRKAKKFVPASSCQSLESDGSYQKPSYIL

c1nc[nH]n1
not listed: [19] | [20]
inactive: all other assays above

CC(C)(C)c1ccc(O)cc1
active: [11] 3.65 µM
not listed: [19] | [20]
inactive: all other assays above

CCCCOCCOP(=O)(OCCOCCCC)OCCOCCCC
active: [3] 0.016 µM | [4] 3.97 µM
not listed: [16] | [19] | [20]
inactive: all other assays above

COCCOCCO
active: [2] 0.148 µM | [10] 27.5 µM
not listed: [19] | [20]
inactive: all other assays above

O=C(O)C=CC(F)(C(F)(F)F)C(F)(F)F
not listed: [3] | [20]
inactive: all other assays above

COP(=O)(CCC(=O)NCO)OC
not listed: [3] | [19]
inactive: all other assays above

CCCCCCCc1ccc(O)cc1
active: [1] 30.4 µM | [2] 32.2 µM | [3] 31.7 µM | [4] 30.5 µM | [6] 35.8 µM | [7] 35.1 µM | [8] 37.2 µM | [9] 31.2 µM | [10] 36.5 µM | [11] 2.95 µM | [12] 32 µM | [13] 38.1 µM | [14] 30.8 µM | [15] 36.2 µM | [17] 35.6 µM | [18] 39.2 µM
